Experimental data published in PubChem BioAssay (EPA / NIEHS).
Calls of active or inactive are those of the source. Rule for the calls: active = hit-call score of the fitted dose curve at least 0.9, where 1 is the maximum; inactive = score below 0.9.

Test: ATG_AP_2_CIS: Attagene CIS-FACTORIAL HepG2 Assay for human Activator Protein 2 (AP-2) (AID 2282932)
Settings: HepG2 AP-2 cis-reporter, Attagene transcription factor profiling; actives raise or lower the signal
Description: ATG_CIS is a cell-based, multiplexed-readout assay that uses HepG2, a human liver cell line, with measurements taken at 24 hours after chemical dosing in a 24-well plate.ATG_AP_2_CIS is one of 52 assay component(s) measured or calculated from the ATG_CIS assay. It is designed to make measurements of mRNA induction, a form of inducible reporter, as detected with fluorescence intensity signals by Reverse transcription polymerase chain reaction (RT-PCR) and Capillary electrophoresis technology.Data from the assay component ATG_AP_2_CIS was analyzed into 1 assay endpoint. This assay endpoint, ATG_AP_2_CIS, was analyzed with bidirectional fitting relative to DMSO as the negative control and baseline of activity. Using a type of inducible reporter, measures of mRNA for gain or loss-of-signal activity can be used to understand the reporter gene at the transcription factor-level as they relate to the gene TFAP2A and TFAP2B and TFAP2D. Furthermore, this assay endpoint can be referred to as a primary readout, because this assay has produced multiple assay endpoints where this one serves a reporter gene function. To generalize the intended target to other relatable targets, this assay endpoint is annotated to the dna binding intended target family, where the subfamily is basic helix-turn-helix leucine zipper.
Human liver HepG2 cells are transiently transfected with multiple reporter transcription units (MRTUs) in 6-well plates using FuGene 6 reagent (Roche; 3 ml FuGene/1 mg DNA). The MRTU constructs are regulated by a cis-regulating element (promoter). […] A major difference between the CIS and TRANS system is that in CIS activities of endogenous TFs are measured, whereas the TRANS assay evaluates changes in activities of exogenous, chimeric NR-Gal4 proteins. […] At the end of 24 hour incubation, total RNA was isolated using TriZol reagent (Invitrogen). The isolated RNA is then reverse-transcribed using oligo(dT) primer and Mo-MLV reverse transcriptase (Invitrogen) with DNAse I (Ambion) treatment for 30 min. The one-tenth of the produced cDNA was amplified by PCR using Taq DNA polymerase (Invitrogen) and two reporter sequence-specific primers. The PCR products were fluorescently labeled by primer extension with 6-arboxyfluorescein (6-FAM) 5'-labeled reporter sequence-specific primer (2 min at 95 C, 20 s at 68 C and 10 min at 72 C) and these products were digested with 5U of HpaI (New England Biolabs) for 2h at 37 C. The fragments were purified using Qiaquick PCR columns (Qiagen), analyzed on an ABI 3130xL genetic analyzer (Applied Biosystems) with peak positions identified by using a set of X-rhodamine (ROX)-labeled MapMarker1000 molecular weight standards (BioVentures). The raw capillary electrophoresis data was processed using Attagraph software (Attagene).
In the case of CCC(C)(C)c1ccc(O)c(C(C)(C)CC)c1, the outcome is reported as “inactive”. With c1cc[c]([Hg][c]2ccccc2)cc1 the outcome was “inactive”. For CCOP(=S)(OCC)Oc1nc(Cl)c(Cl)cc1Cl, the outcome was “inactive”. In the case of O=[N+]([O-])c1ccc2c3c(cccc13)CC2, the outcome is reported as “inactive”. With CCc1ccccc1C the outcome was “inactive”. In the case of CCCCC(CC)CO[N+](=O)[O-] (stereo not given), the outcome is reported as “inactive”. In the case of CCC(=O)C(CC(C)N(C)C)(c1ccccc1)c1ccccc1 (stereo not given), the outcome is reported as “inactive”. With O=[N+]([O-])c1ccc(O)c([N+](=O)[O-])c1 the outcome was “inactive”. With CC(Br)C(=O)O (stereo not given) the outcome was “inactive”. For O=P(O)(O)CN(CP(=O)(O)O)CP(=O)(O)O, the outcome was “inactive”. In the case of COC(=O)Cc1ccccc1, the outcome is reported as “inactive”. In the case of COP(=S)(OC)Oc1c(Cl)cc(C)cc1Cl, the outcome is reported as “inactive”. For Cn1sc(Cl)cc1=O, the outcome was “inactive”. In the case of CC(C)OC(=O)Nc1ccccc1, the outcome is reported as “inactive”. For C=CC#N, the outcome was “inactive”. With CC1(C)CCC(Cc2ccc(Cl)cc2)C1(O)Cn1cncn1 (stereo not given) the outcome was “inactive”. For O=C(Cc1ccccc1)c1ccccc1, the outcome was “inactive”. For CCC[CH2][Sn]([Cl])([Cl])[Cl], the outcome was “inactive”. For CCc1ccccc1N, the outcome was “inactive”. For C=CCc1ccc(OC)cc1, the outcome was “inactive”. With CN(C)P(=O)(N(C)C)N(C)C the outcome was “inactive”. In the case of Nc1ccc(-c2ccc(N)c(Cl)c2)cc1Cl, the outcome is reported as “inactive”. In the case of C=CC(=O)OCCCCCC(C)C, the outcome is reported as “inactive”. In the case of C[C@H]1CCCC(=O)CCC/C=C/c2cc(O)cc(O)c2C(=O)O1, the outcome is reported as “inactive”. In the case of CC(C)(C)c1cc(O)ccc1O, the outcome is reported as “inactive”. In the case of CCN(CC)C(=O)Cl, the outcome is reported as “inactive”. For O=C(Cl)c1ccc(Cl)cc1, the outcome was “inactive”. With CCC(C)c1cccc(C(C)CC)c1O (stereo not given) the outcome was “inactive”. With CCC[CH2][Sn]([CH2]CCC)([CH2]CCC)[O]C(=O)c1ccccc1 the outcome was “inactive”. With O=C(CCl)CCl the AC50 was 33.4 µM (active). In the case of Cl/C=C/Cl, the outcome is reported as “inactive”. With N#CN=C(N)N the outcome was “inactive”. For OCC(O)CCl (stereo not given), the outcome was “inactive”. With CCOC(=O)CP(=O)(OCC)OCC the outcome was “inactive”. In the case of CC(C)(c1ccccc1)c1ccc(O)c(C(C)(C)c2ccccc2)c1, the outcome is reported as “inactive”. For ClC1=C(Cl)[C@]2(Cl)[C@@H]3[C@@H](Cl)[C@@H](Cl)C[C@@H]3[C@@]1(Cl)C2(Cl)Cl, the outcome was “inactive”. For COc1cc(-c2ccc(N)c(OC)c2)ccc1N, the outcome was “inactive”. With Nc1ccc(N=Nc2ccc(-c3ccc(N=Nc4c(S(=O)(=O)O)cc5cc(S(=O)(=O)O)c(N=Nc6ccccc6)c(O)c5c4N)cc3)cc2)c(N)c1 the outcome was “inactive”. In the case of CC12CC1(C)C(=O)N(c1cc(Cl)cc(Cl)c1)C2=O (stereo not given), the outcome is reported as “inactive”. In the case of CNC(=O)O/N=C/C(C)(C)S(C)=O (stereo not given), the outcome is reported as “inactive”.
